Assay outcomes as filed in PubChem BioAssay.
Shown is part of a subset that was picked to be rich in hits.
GALK inhibitor – qHTS Assay for Inhibitors of Human Galactokinase (GALK): NCGC Sytravon Library Screen; AID 1347072, 2019; Potency, µM (titrated, usually from 57.5 µM), inactives show at the top dose activity, negative = inhibition, hits mostly inhibitors; recombinant GALK, Kinase-Glo ATP luminescence, 1 h; 44,000 tested, under 10 active;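 also: plate controls were full GALK reaction for no effect and reaction lacking GALK for full effect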
Target sequence (P51570 whole entry, looked up): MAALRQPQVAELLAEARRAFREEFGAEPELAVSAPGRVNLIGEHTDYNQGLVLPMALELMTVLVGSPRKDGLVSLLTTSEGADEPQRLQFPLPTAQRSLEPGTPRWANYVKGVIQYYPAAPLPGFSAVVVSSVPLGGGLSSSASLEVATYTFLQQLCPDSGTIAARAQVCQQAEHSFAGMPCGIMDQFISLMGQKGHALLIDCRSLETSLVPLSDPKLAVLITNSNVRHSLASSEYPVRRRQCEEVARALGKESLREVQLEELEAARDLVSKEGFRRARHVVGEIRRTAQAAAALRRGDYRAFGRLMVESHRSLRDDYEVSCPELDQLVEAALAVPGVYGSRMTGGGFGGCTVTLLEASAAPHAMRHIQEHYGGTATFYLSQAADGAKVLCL
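5 nM GALK; 35 uM ATP; 100 uM D-galactose; 20 mM HEPES pH 8.0, 5 mM MgCl2, 60 mM NaCl, 1 mM DTT, 0.01% BSA; 1 h RT; Kinase-Glo Plus luminescence.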
B2AR arrestin ag – qHTS assay of beta-arrestin-biased ligands of beta2-adrenergic receptor: NCGC Sytravon Library Screen; HTLA Tango cells, beta-arrestin recruitment, luciferase luminescence, 18 h; Potency, µM (highest dose often 46.1 µM), most hits filed as activators; 44,000 tested, under 10 active; AID 1347077, 2019;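 also: potency is read from the fitted curve at half-maximal effect; 0% = DMSO and full agonism = EC100 isoproterenol or metaproterenol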
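Luminescence read-out: arrestin recruitment to recombinant beta2-AR releases tTA, inducing luciferase. Cells exposed 18 hr at 37 degrees C to up to 46 microM compound; %Activity from corrected signal, concentration-response curves classified by r2, magnitude and efficacy.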
TSG101-PTAP inh – qHTS Validation Assay for Inhibitors of HIV-1 Budding by Blocking the Interaction of PTAP/TSG101: Sytravon Library Screen. Fluorescence polarization, FITC-PTAP peptide/Tsg101, 20 min. Potency, µM (top dose mostly 115 µM), hits mostly inhibitors. 44,000 tested, under 10 active; also: potency is read from the fitted curve at half-maximal effect; 0% is about no effect
Target sequence (Q99816 whole entry, looked up): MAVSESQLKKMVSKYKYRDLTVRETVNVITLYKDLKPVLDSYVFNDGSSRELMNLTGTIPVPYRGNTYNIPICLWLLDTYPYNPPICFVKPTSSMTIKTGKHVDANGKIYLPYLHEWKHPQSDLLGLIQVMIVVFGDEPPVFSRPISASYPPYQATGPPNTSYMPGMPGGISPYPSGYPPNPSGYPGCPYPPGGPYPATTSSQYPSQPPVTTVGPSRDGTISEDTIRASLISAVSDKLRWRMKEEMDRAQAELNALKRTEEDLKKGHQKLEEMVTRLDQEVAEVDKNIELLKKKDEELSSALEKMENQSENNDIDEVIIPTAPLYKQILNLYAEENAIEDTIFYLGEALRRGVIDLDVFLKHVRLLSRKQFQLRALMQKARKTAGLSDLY
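Fluorescence polarization binding of Tsg101 binding domain (10 uM final) to FITC-labeled PTAP-motif peptide (50 nM final) in HEPES pH 7.5/NaCl/Tween 20/EDTA/TCEP buffer; 20 min at r.t. Actives by curve class, <25 µM, efficacy <60% inhibition.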
FH mod – Identification of activators of human fumarate hydratase by quantitative high-throughput screening. Fumarate hydratase, mitochondrial (Homo sapiens), P07954. FH coupled MDH/diaphorase resazurin fluorescence, 15 min. Potency, µM (highest dose often 79.9 µM), for inactives: top-dose activity change, negative = inhibition, hits mostly inhibitors. hit rate 0.22% among 54,000. AID 1347055, 2019; also: potency is read from the fitted curve at half-maximal effect; % is scaled to controls: 0 for no effect and ±100 for the full control effect; the screen sought activators but most active calls are inhibition curves; nearly all actives have a fitted effect of over 45% in size
NTMT1 inhibitor – Primary qHTS for Inhibitors of N-terminal methyltransferase 1 (NTMT1): MTaseGlo Assay; hit rate 2.5% among 59,000; Potency, µM (doses to about 114 µM), for inactives: at the top dose activity change, negative = inhibition, hits mostly inhibitors; AID 1645870, 2021; NTMT1 MTase-Glo SAH luminescence, purified enzyme;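 also: potency is read from the fitted curve at half-maximal effect; plate controls were DMSO vehicle for no effect and no enzyme for full effect; nearly all actives have a fitted effect of over 65% in size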
GALC G270D up – A Novel Cell-Based Assay to Identify Small Molecules for B -Galactocerebrosidase; P54803; 145M-Twi-hGALC-G270D cells (Twitcher mouse brain line with human GALC G270D), HMU-beta-Gal fluorescence, 48 h; Potency, µM (top dose mostly 57.5 µM), most hits filed as activators; hit rate 0.1% among 45,000; also: potency is read from the fitted curve at half-maximal effect; 0% is about no effect; nearly all actives have a fitted effect of over 65% in size
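Live 145M-Twi cells (Twitcher mouse brain-derived, GALC-null) stably expressing human GALC-G270D, with a wild-type GALC line, were compound-treated. Residual GALC activity was then read as fluorescence from 0.1 mM final HMU-β-gal at pH 5.2; higher signal means activation.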
* = called active by the depositor; i = inactive; ? = inconclusive; . = no result shown; ! = not confirmed by another sample; [ ] = remark or other dose. Calls follow the shape of the dose curve; as a rule, active = well fitted curve in the direction sought with a large enough effect; inconclusive = small, poorly fitted or top-dose-only effect, or another doubt; inactive = no such curve, though single readings can be large; an effect the other way counts as inactive or inconclusive.

SMILES | GALK inhibitor | B2AR arrestin ag | TSG101-PTAP inh | FH mod | NTMT1 inhibitor | GALC G270D up
COc1cc2nc(N3CCCCC3)nc(NC3CCN(Cc4ccccc4)CC3)c2cc1OC | . | . | . | . | 44.7µM* | .
COc1ccccc1N1CCN(C(=O)CN2C(=O)COc3ccc(S(=O)(=O)N4CCC(C)CC4)cc32)CC1 | -1.2% | i | i | -7.0% | -14.1% | i
CCCCCCCCCCCCCCCC[n+]1ccccc1 | . | . | . | -8.1%[53.3 µM] | 22.4µM* | i
CCOc1ccc(CCNC(=O)c2ccc3[nH]c(C)c(C)c3c2)cc1 | 1.0% | i | i | ? | -20.7% | i
COC1=C(OC)C(=O)C(CCCCCCCCCCO)=C(C)C1=O | . | . | . | 19.3µM* | ? | i
CCc1oc2ccccc2c1C(=O)c1cc(I)c(O)c(I)c1 | . | . | . | ? | 20µM* | i
CCN=C1N[C@@H]2[C@@H](O)[C@H](O)[C@@H](CO)O[C@@H]2S1 | . | . | . | 6.8% | 1.5%[57.5 µM] | .
Cc1ccc(NC(=O)c2ccc(-c3nc4ccccc4[nH]3)cc2)cc1Br | . | . | . | . | -3.8% | .
COc1cccc(N2C(=O)c3ccccc3C2=O)n1 | . | . | . | . | -12.1% | .
CN(C)Cc1ccc(S(=O)(=O)n2ccc(/C=C/C(=O)NO)c2)cc1 | . | . | . | . | -3.4% | .
COc1ccc(NC(=O)c2cnc(N3CCOCC3)c3ccccc23)cc1OC | 3.8% | i | i | -19.1% | 0.9% | i
CCCCN(CCCC)S(=O)(=O)c1ccc(C(=O)Nc2sc3c(c2C(N)=O)CCN(CC)C3)cc1 | -0.4% | i | i | -3.9% | 2.1% | i
COc1ccccc1-c1cc2nc(C)c(CCC(=O)NCc3cccc(Cl)c3)c(C)n2n1 | -1.4% | i | i | ? | 89.1µM* | i
Cc1cc(-c2ccc(/C=C3\SC(=Nc4ccc(Cl)c(C(=O)O)c4)NC3=O)o2)c([N+](=O)[O-])cc1C | . | . | . | 25.1µM* | 25.1µM* | .
CCOC(=O)C1CCN(C(=O)c2ccc3c(c2)sc2nc(-c4ccc(OC)cc4)cn23)CC1 | -0.8% | i | i | -22.8% | 89.1µM* | i
Cc1ccc(/C=C/c2onc(C)c2S(=O)(=O)N2CCC(C(=O)N3CCC(N(C)C(C)C)CC3)CC2)cc1 | 0.9% | i | i | -12.1% | 79.4µM* | i
Cc1ccc(S(=O)(=O)c2cnc(SCC(=O)Nc3ccccc3C(F)(F)F)[nH]c2=O)cc1C | 3.7% | i | i | -20.6% | 89.1µM* | i
CCC(C)C(N)C1=NC(C(=O)N[C@@H](CC(C)C)C(=O)N[C@H](CCC(=O)O)C(=O)N[C@H](C(=O)N[C@H]2CCCCNC(=O)[C@H](CC(N)=O)NC(=O)[C@@H](CC(=O)O)NC(=O)[C@H](Cc3cnc[nH]3)NC(=O)[C@@H](Cc3ccccc3)NC(=O)[C@H]([C@@H](C)CC)NC(=O)[C@@H](CCCN)NC2=O)[C@@H](C)CC)CS1 (stereo partly specified) | . | . | . | 10.3%[53.3 µM] | 7.94µM*! | .
C#Cc1cccc(Nc2ncnc3cc(OC)c(OC)cc23)c1 | . | . | . | 2.3% | -9.8% | .
COc1cc2c(Oc3ccc4[nH]c(C)cc4c3F)ncnc2cc1OCCCN1CCCC1 | . | . | . | 38.6% | 44.7µM*! | .
Cc1ccc(-c2ccc(=O)n(CC(=O)N(C)CCc3ccco3)n2)cc1 | . | . | . | . | 7.7% | .
O=C(Nc1ccc(F)cc1F)c1cc2c(=O)n3ccccc3nc2s1 | 0.5% | i | i | -5.5% | 0.9% | 22.4µM*
Cc1cc(SCc2sc(-c3ccc(C(F)(F)F)cc3)nc2C)ccc1OCC(=O)O | . | . | . | -5.1%[53.3 µM] | 79.4µM*! | .
O=C(Nc1ccc(Cl)c(Cl)c1)N1CCN(c2ccncc2)CC1 | . | . | . | . | -4.0% | .
NC(=NCCCCCCN=C(N)N=C(N)Nc1ccc(Cl)cc1)N=C(N)Nc1ccc(Cl)cc1 | . | . | . | 13.5%[53.3 µM] | 35.5µM*! | .
SMILES | GALK inhibitor | B2AR arrestin ag | TSG101-PTAP inh | FH mod | NTMT1 inhibitor | GALC G270D up
CC(C)(C(=O)NCC(F)(F)C(F)(F)F)C(=O)NC1C(=O)Nc2ccccc2-c2ccccc21 (stereo unspecified) | . | . | . | 1.8% | 3.7%[57.5 µM] | .
COc1cc2ncnc(Nc3cccc(Br)c3)c2cc1OC | . | . | . | -24.2% | 15.8µM* | .
NC(=O)C1CCN(c2nc(-c3ccc(-c4ccccc4)cc3)cs2)CC1 | . | . | . | . | -9.1% | .
CCOC(=O)c1cnc2ccc(OC)cc2c1NCCc1ccccc1 | 0.0% | i | i | -15.3% | -2.1% | i
N#C/C(=C1/Nc2ccccc2S1)c1ccnc(OCc2ccc(CN3CCOCC3)cc2)n1 | . | . | . | . | -7.9% | .
COc1ccccc1NC(=O)C1=C(C)Nc2nc(SCc3ccccc3F)nn2C1c1ccncc1 (stereo unspecified) | -2.0% | i | i | -2.1% | 89.1µM* | i
Cc1sc(NC(=O)Cc2ccc3c(c2)OCO3)nc1-c1ccc2c(c1)CCN2C(=O)c1ccccc1Cl | . | . | . | . | 28.1% | .
C=C(C)C1CC(O)C(C)C12CC(O)C1(C)OC1C2O (stereo unspecified) | . | . | . | ? | 14.0%[57.5 µM] | .
CN1CCc2c(sc3c2C(=O)NC(c2ccc(C(C)(C)C)cc2)N3)C1 (stereo unspecified) | 0.1% | i | i | -3.0% | 79.4µM* | i
COc1ccc(C(O[C@@H]2O[C@H](CO)[C@@H](O)[C@H](O)[C@H]2O)C(CO)Oc2ccc(/C=C/CO)cc2OC)cc1O (stereo partly specified) | . | . | . | 1.3%[53.3 µM] | 13.5%[29.8 µM] | .
COc1ccc(C)cc1NC(=O)CCS(=O)(=O)c1cc2c3c(c1)CCN3C(=O)CC2 | 1.3% | i | i | -5.0% | 44.7µM* | i
COc1ccc(-c2nc3c4ccccc4n(CC(=O)N4CCN(c5ccc(F)cc5)CC4)c(=O)n3n2)cc1 | 6.9% | i | i | -11.9% | 89.1µM* | i
CCn1c(=O)c2cc(C(N)=O)c(N)nc2n(C2CC2)c1=O | . | . | . | -0.5% | 20.6% | .
Oc1cc(-c2nc(-c3ccccc3)[nH]c2-c2ccncc2)ccc1Cl | . | . | . | -14.2% | 15.9%[57.5 µM] | .
CC1CCN(S(=O)(=O)c2ccc3c(c2)N(CC(=O)N2CCN(c4ccccc4)CC2)C(=O)CO3)CC1 | -1.7% | i | i | -4.3% | 89.1µM* | i
